Experimental data taken from publication PMC4336329 (PLoS ONE, 2015).
Screen size: about 310,000 compounds; about 14,000 (4.5%) showed an effect of 50% or more. The effect is printed as a negative number. This is one part of a sample in which strong results are shown more often than they occur.

What follows are compounds tested against human ether-à-go-go-related gene (hERG) potassium channel (human, UniProt Q12809) (assay: primary screen, population patch clamp on CHO cells stably expressing hERG; higher = less effect of the substance).
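Also: peak tail current of the secondary pulse compared with the same well before compound.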

Chain of human ether-à-go-go-related gene (hERG) potassium channel (Q12809 whole entry, looked up): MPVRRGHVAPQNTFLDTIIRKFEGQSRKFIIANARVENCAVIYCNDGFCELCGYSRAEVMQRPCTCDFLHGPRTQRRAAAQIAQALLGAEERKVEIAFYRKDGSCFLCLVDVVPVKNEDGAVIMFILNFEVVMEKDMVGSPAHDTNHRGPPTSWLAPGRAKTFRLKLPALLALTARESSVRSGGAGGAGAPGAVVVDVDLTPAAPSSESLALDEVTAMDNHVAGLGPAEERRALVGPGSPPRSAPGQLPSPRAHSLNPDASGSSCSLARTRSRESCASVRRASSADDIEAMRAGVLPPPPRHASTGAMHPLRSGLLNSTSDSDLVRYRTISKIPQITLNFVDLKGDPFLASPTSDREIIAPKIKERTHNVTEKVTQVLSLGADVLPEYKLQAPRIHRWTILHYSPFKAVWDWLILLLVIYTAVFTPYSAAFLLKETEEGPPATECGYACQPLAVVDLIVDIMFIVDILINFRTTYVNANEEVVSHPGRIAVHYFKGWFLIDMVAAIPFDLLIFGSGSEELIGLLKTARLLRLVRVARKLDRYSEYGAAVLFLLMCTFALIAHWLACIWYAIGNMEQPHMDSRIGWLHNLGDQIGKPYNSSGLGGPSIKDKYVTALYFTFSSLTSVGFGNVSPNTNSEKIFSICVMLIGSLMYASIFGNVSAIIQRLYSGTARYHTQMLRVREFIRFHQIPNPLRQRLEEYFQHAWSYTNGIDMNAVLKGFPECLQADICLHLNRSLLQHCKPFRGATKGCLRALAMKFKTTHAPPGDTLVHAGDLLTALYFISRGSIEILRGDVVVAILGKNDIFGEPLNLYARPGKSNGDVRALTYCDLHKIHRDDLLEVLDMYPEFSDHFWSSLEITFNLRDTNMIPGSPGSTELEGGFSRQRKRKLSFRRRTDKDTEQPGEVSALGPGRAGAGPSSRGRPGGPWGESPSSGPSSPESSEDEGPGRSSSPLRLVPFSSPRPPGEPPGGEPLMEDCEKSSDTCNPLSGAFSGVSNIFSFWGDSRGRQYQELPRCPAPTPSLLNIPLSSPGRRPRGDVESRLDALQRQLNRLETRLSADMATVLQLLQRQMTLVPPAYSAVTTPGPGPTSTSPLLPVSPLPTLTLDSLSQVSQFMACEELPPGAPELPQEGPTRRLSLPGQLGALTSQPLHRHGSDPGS

SMILES	hERG current change (%, negative = inhibition) at 10uM [%]
O=S(=O)(c1ccccc1)c1nc(-c2ccco2)oc1N1CCCCC1	-37.1
Cc1ccc(/C=C/C(=O)N2CCN(c3ccc(F)cc3)CC2)o1	-15.8
O=C(c1ccc(OC2CCN(CCc3ccccc3)CC2)cc1)N1CCCC(O)C1 (stereo not shown)	-2.05
N#Cc1ccccc1OCCCN1CCC(Cc2ccccc2)CC1.O=C(O)C(=O)O	-80
O=C(CNC(=O)OCc1ccccc1)NCC(=O)Nc1ccc(Br)cc1C(=O)c1ccccc1	-56
Cc1ccc2[nH]c(C(=O)O)c(NC(=O)CN3CCN(c4cccc(C)c4C)CC3)c2c1.Cl	13.1
COc1cc(C)c(Cl)cc1S(=O)(=O)NCCN1CCOCC1	15.9
CCCC(=O)Nc1ccccc1N1CCN(C(=O)c2ccccc2)CC1	-46
CC(C)CN1CCC(=O)N([C@H](COc2ccccc2)c2ccccc2)CC1	-75.3
Br.CCC(C)N1Cc2ccccc2C1=N (stereo not shown)	2.75
CCc1cccc2c(C(=O)COC(=O)C3=NNC(=O)CC3)c[nH]c12	-51.6
COc1ccc(CNC(=O)C2CCCN(S(=O)(=O)N3CC(C)CC(C)C3)C2)c(OC)c1 (stereo not shown)	-6.97
CCOC(=O)Cn1c(CN2CCOCC2)nc2c1c(=O)[nH]c(=O)n2C	7.2
COc1ccc(S(=O)(=O)N2CCCCCC2)cc1C(=O)N(C)Cc1c(F)cccc1Cl	-49.8
COc1ccc(-c2cc(C3CCN(C(=O)OC(C)(C)C)CC3)[nH]n2)cc1	-26.4
CC(C)Cn1c(N)c(C(=O)NCCN2CCOCC2)c2nc3ccccc3nc21	-72.7
Cc1ccc2c(Cl)c(C(=O)NCC3CCCO3)sc2c1 (stereo not shown)	-12.8
COc1ccc2[nH]cc(C(O)CN3CCC(C(N)=O)CC3)c2c1 (stereo not shown)	12
Cc1ccccc1NC(=O)NC1CCCCCCC1	8.64
CC(C)NC(=O)/C(=C/c1ccco1)c1ccccc1	-2.25
Cc1ccc(C(=O)C2CCN(CC(=O)Nc3ccccc3C)CC2)cc1	-68.9
O=C(NCc1ccccc1)c1c(O)c2ccccc2[nH]c1=O	15.4

SMILES	hERG current change (%, negative = inhibition) at 10uM [%]
O=C1CC2(CCCCC2)Oc2ccc(F)cc21	-4.03
CCN1CCN(c2ccc(S(=O)(=O)N3CCCCC3)cc2NC(=O)c2cccc(Cl)c2)CC1	-34.6
CC(C)N1CCN(CCCc2ccccc2)CC1CCO (stereo not shown)	-4.39
Cc1cc(C)cc(N(CC(=O)N2CCOCC2)S(=O)(=O)c2ccccc2)c1	-56.1
CCOc1ccc(C(=O)CCC(=O)N(CC)CC(=O)Nc2c(F)cccc2F)cc1	-25.6
COc1ccccc1NC(=O)CSC1=NCCN1.Cl	36.3
CCOC(=O)c1cnn(CCOC(=O)c2ccc(F)cc2)c1NC(=O)c1ccc(F)cc1	-19.4
CC(C(=O)c1ccccc1)n1cnc2ccccc2c1=O (stereo not shown)	-2.46
CCOc1ccc(NC(=O)CN2C(=O)NC(C)(c3ccc(OC(F)F)cc3)C2=O)cc1 (stereo not shown)	-16.1
CC(=O)NC12CC3CC(C1)CC(C(=O)Nc1nc4ccc(S(C)(=O)=O)cc4s1)(C3)C2	-1.14
COc1ccc2ccccc2c1CNc1nnnn1C	17.9
Cc1ccc(CNC(=O)C2CCC(=O)N2Cc2ccccc2Cl)cc1 (stereo not shown)	2.52
CCOc1ccc(-n2c(-c3ccc(OC)cc3)c[n+]3c2CCCCC3)cc1.[Br-]	-76
COCCNc1nc2c(c(=O)n(Cc3ccccc3F)c(=O)n2C)n1C	-15.8
CCOC(=O)CSc1nnc(Cc2ccccc2)n1CC1CCCO1 (stereo not shown)	5
CCn1ccnc1CN(C)C(=O)C1CCC(=O)N(Cc2cccc(C(F)(F)F)c2)C1 (stereo not shown)	-22.8
Cc1cnc(-c2nnc(N(C)C(=O)C3CCCO3)s2)cn1 (stereo not shown)	2.91
COc1ccc(-n2nc(C(=O)NCC(=O)NCCCN3CCOCC3)c3ccccc3c2=O)cc1	3.4
O=C(Nc1ccccc1C(=O)O)c1ccc(NC(=O)c2ccc(Br)o2)cc1	11.7
CN(C/N=C(\N)N[N+](=O)[O-])S(=O)(=O)c1ccccc1	19.4
CCN(CC)S(=O)(=O)c1ccc(-c2nnc(SCc3nnc(-c4ccccc4)o3)o2)cc1	7.63
CC(C)CNC(=O)CC(=O)NN=C1CCCC1	19.5

SMILES	hERG current change (%, negative = inhibition) at 10uM [%]
Cc1nn(C(C)C)c(C)c1[C@@H]1C[C@H]2CN(Cc3cccc(Cl)c3)C(=O)[C@]23CCCN13	-29.2
O=C(CSc1nc2ccccc2c(=O)n1CCCN1CCOCC1)Nc1ccc2c(c1)OCO2	-43.6
O=S(=O)(c1cccs1)N1CCN(CC(O)COC2CCCc3ccccc32)CC1 (stereo not shown)	-25.1
OC(COC(c1ccccc1)c1ccccc1)CN1CCN(c2cccc(Cl)c2)CC1 (stereo not shown)	6.16
CN(Cc1ccccc1)C(=O)CN(Cc1ccccc1)S(C)(=O)=O	-4.6
CCCc1cc2c(cc1NS(=O)(=O)c1ccc(CCNC(C)=O)cc1)OCO2	-63
OCC1(Cc2ccccc2)CCN(C2CCN(c3ccc(F)c(F)c3)CC2)CC1	-112
CCC1=NN2C(=N)/C(=C\c3cccn3-c3c(C)cccc3C)C(=O)N=C2S1	-79.4
O=C(NNC(=O)c1ccc([N+](=O)[O-])cc1)c1ccc(F)cc1	6.25
O=C1C2C3C=CC(C4CC34)C2C(=O)N1Cc1ccco1 (stereo not shown)	4.37
COc1ccc(-c2cc(C(=O)NCc3cn(C)nc3C)c3ccccc3n2)cc1OC	2.61
CCC(=O)NC(=S)Nc1ccc(-c2nc3ccccc3s2)cc1	-2.92
O=C(O)c1ccc(/C=C/c2nc3ccccc3c(=O)[nH]2)cc1	17.5
COc1ccc(-c2csc3ncnc(NCCCO)c23)cc1	-13.3
Cl.c1ccc2c(c1)N1CCCN=C1N2CCN1CCCCC1	-62.8
CCC(=O)c1ccc(OCC(O)CN2CC(C)OC(C)C2)cc1.O=C(O)C(=O)O (stereo not shown)	14
COc1cccc(-c2cc(=O)c3cc(NC(=O)c4ccc(N(C)C)cc4)ccc3[nH]2)c1	16.2
O=C(Nc1ccc(-n2cnnn2)cc1)C(c1ccccc1)c1ccccc1	8.56
CC(=O)Nc1ccc(N2C(=O)c3ccc(C(=O)Nc4nnc(SCc5ccc(F)cc5)s4)cc3C2=O)cc1	13.4
O=C(NCCCN1CCOCC1)NC12CC3CC(CC(C3)C1)C2	1.72
O=C(Nc1ccc(Br)cc1)C1CCN(C(=O)c2ccco2)CC1	-14
COc1ccc(/C=C2\SC(=S)N(CCCC(=O)NC3CCCC3)C2=O)cc1OC	-12.2

SMILES	hERG current change (%, negative = inhibition) at 10uM [%]
O=C1C=C(O)CC(c2ccco2)C1 (stereo not shown)	9.75
O=C(CN1CCN(Cc2ccccc2)CC1)Nc1ccc(-n2cnnn2)cc1	-48
N/C(=N\c1nc2ccccc2o1)NC(=O)c1ccc(Cl)cc1	35.6
Cc1cccc(NC(=O)Cn2cnc3c(cnn3-c3ccc(F)cc3)c2=O)c1C	2.99
O=C(NC1CCCCC1)c1ccc(S(=O)(=O)N2CCCCC2)cc1	-6.43
CC1(c2ccc(Cl)cc2)NC(=O)N(CC(=O)N2CCN(S(=O)(=O)c3ccccc3)CC2)C1=O (stereo not shown)	-50
CCOC(=O)C1CCCN(C(=O)CSc2ccc(NC(C)=O)cc2)C1 (stereo not shown)	14.9
CC1(C)NC(C)(C)c2nonc2/C1=N\O	-1.78
COc1ccc(CCC(=O)Nc2ccc(S(=O)(=O)N3CCCC3)cc2)cc1OC	-11.8
Cc1ccc(NC(=O)c2c3c(nc4ccccc24)CCC3)cc1	2.86
O=C(CCNC(=O)c1ccc([N+](=O)[O-])cc1)NCCc1ccccc1	-27.8
O=C(c1cccs1)N1CCN(c2ccc([N+](=O)[O-])cc2F)CC1	-56.8
CCCn1cnc2cc(NCc3ccccn3)ccc21	-18.8
CCN(Cc1ccccc1)S(=O)(=O)c1ccc(C(=O)N(CCCN(C)C)c2nc3c(F)cccc3s2)cc1.Cl	-66.3
C/C(=N\NC(=O)c1ccc(CN2CCOCC2)cc1)c1cccc([N+](=O)[O-])c1	-19.5
O=C(Nc1ccccc1N1CCCCC1)c1cc(S(=O)(=O)N2CCOCC2)ccc1Cl	-4.01
CC(=O)c1ccc(C(=O)N2CCC(CO)(Cc3cccc(C(F)(F)F)c3)CC2)cc1	-74.6
CCOC(=O)N1CCC(NC(=O)c2cccs2)CC1	6.2
CCN(CC)S(=O)(=O)c1cccc(NC(=O)c2cccc(S(=O)(=O)N3CCCC3)c2)c1	-80.8
